TbREL1 inh = TbREL1 inhibition, primary screen. AID 1117264. inhibition, % at 9.66 µM. TbREL1 RNA ligation, FRET fluorescence. 89,000 compounds, 0.49% hits;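 active means inhibition above the mean inhibition across all screened compounds plus 3 SD, cut at about 11% in these data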
Target sequence (P86926 whole entry, looked up): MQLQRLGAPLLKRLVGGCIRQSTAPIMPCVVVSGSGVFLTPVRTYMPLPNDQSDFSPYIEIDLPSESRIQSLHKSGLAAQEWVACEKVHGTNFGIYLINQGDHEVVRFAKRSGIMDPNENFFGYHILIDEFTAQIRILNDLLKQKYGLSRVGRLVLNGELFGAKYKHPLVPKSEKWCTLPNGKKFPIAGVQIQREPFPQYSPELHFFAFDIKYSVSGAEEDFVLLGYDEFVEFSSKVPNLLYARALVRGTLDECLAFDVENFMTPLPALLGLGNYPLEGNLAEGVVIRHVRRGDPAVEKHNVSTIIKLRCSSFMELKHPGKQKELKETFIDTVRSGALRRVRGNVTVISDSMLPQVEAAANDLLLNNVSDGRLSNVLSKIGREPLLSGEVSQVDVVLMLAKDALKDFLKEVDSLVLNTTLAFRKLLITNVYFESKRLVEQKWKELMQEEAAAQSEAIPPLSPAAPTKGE
TbREL1 conf = TbREL1 inhibition, confirmation. shares compounds with TbREL1 inh. TbREL1 RNA ligation, FRET fluorescence. inhibition, % at 9.66 µM. 390 compounds, 37% hits. AID 1117282;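 active means mean inhibition across replicates above a set limit taken from the earlier primary screen, cut at about 11% in these data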
Large screens that a line does not name were inactive (follow-up assays come after a bar, where shown); ! = repeats disagree. This is one part of a sample in which hits are shown more often than they occur.

COc1ccc(-c2nn3cnnc3s2)cc1OC	TbREL1 inh 11 | TbREL1 conf inactive
O=C(C1CCCN1S(=O)(=O)c1ccccc1[N+](=O)[O-])N1CCN(c2ccccc2)CC1 (stereo unspecified)	none
COc1ccc(-c2cn3nc(C)c(C)nc3n2)cc1OC	none
CCCc1nc2c(=O)n(C)c(=O)nc-2n(C)n1	TbREL1 inh 61 | TbREL1 conf 86
CC(c1ccccc1)n1cc(C(=O)N2CCCC2)nn1 (stereo unspecified)	none
O=c1cc(CN2CCc3ccccc32)nc2sccn12	TbREL1 inh 15 | TbREL1 conf 22
CS(=O)(=O)N1C[C@]2(c3ccccc3)CC1Cc1ccccc12	none
C=CCN1C(=O)[C@H](CC(=O)N2CCOCC2)[C@@]2(C(=O)OCC)CCCC=C12	none
CNCC/C=C1/c2ccccc2CSc2ccccc21	none
Cc1ccc(S(=O)(=O)N2OC(c3ccccc3)C[C@H]2CC=C(c2ccccc2)c2ccccc2)cc1 (stereo partly specified)	none
CC(C)(C)c1ccc(-c2nnc(SCc3cccc4ccccc34)n2Cc2ccco2)cc1	none
Cn1cccc1C(=O)N1CCN(S(=O)(=O)c2cccs2)CC1	none
Cc1ccc(-c2nc3ncccn3c2NC(=O)Nc2ccc(OC(F)(F)F)cc2)cc1	none
COCO[C@@H]1CC(CO)=C[C@H]2OCO[C@H]21	none
CC1CN(Cc2cc(=O)n3ccsc3n2)CC(C)O1 (stereo unspecified)	none
CCCCN(C)C(=O)C1CCN(S(=O)(=O)c2ccc3[nH]c(=O)oc3c2)CC1	none
O=C(NC1CCCCC1)C1CCCN(S(=O)(=O)c2cccc3cccnc23)C1 (stereo unspecified)	TbREL1 inh 13 | TbREL1 conf inactive
O=C(NCc1ccc(OC(F)(F)F)cc1)c1cccc2c1C(=O)c1ccc(N3CCCCC3)cc1S2(=O)=O	none
CCOC(=O)c1csc(NC(=O)C2CCCN(S(=O)(=O)c3ccc([N+](=O)[O-])cc3)C2)n1 (stereo unspecified)	none
O=C(Nc1cccc(Cl)c1)OCCN1CCCC12CCC(c1ccccc1)CC2 (stereo unspecified)	none
O=C(NCc1cccs1)O[C@H]1CC[C@@]23CCCN2C(=O)CCC[C@H]3C1	none
Nc1[nH]c2cc(C(F)(F)F)ccc2c1C(=O)NC1CCCCC1	none
O=C(C1CCCCC1)n1ccc2ccc(-c3ccc4ccn(Cc5ccccc5)c4c3)cc21	none
CCOc1cc(NC(=O)CCl)c(OCC)cc1NC(=O)CCl	TbREL1 inh 12 | TbREL1 conf inactive
C=CCN(C(=O)[C@@H](C1CC1)[C@@H](O)c1ccc(Cl)cc1)c1ccccc1	none
O=C(NCC1COc2ccccc2O1)c1ccc(NC(=O)c2cccc(F)c2)cc1 (stereo unspecified)	none
Cc1cc(NC(=O)C23CC4CC(CC(C4)C2)C3)n[nH]1	TbREL1 inh 12 | TbREL1 conf inactive
C(C#CCCCCCCCCC[n+]1ccccc1)#CCCCCCCCCC[n+]1ccccc1	TbREL1 inh 11 | TbREL1 conf 24
Cc1ccc(CN2CCCCC(NC(=O)c3ccc(F)c(F)c3)C2=O)cc1 (stereo unspecified)	none
C=CCNCCOCCOc1ccc(Cl)cc1C(C)(C)C	TbREL1 inh 16 | TbREL1 conf 19
COc1ccc(C2CC3CN(C4CCCCC4)C(=O)C3N2C)cc1 (stereo unspecified)	none
C=CCn1c(SCC(N)=O)nnc1-c1ccc(C)cc1	none
COc1cccc(CNC(=O)C2C3C=CC4(CN(Cc5ccccc5)C(=O)C24)O3)c1OC (stereo unspecified)	none
O=C(NC1CCCC1)C1CCN(S(=O)(=O)c2cccc3cccnc23)CC1	none
O=C(NCc1ccc(Cl)cc1)C1CCCN(c2ncccn2)C1 (stereo unspecified)	none
CCn1c(SCC(=O)NN=Cc2ccc(C(=O)O)cc2)nc2ccccc21	none
S=C1Nc2ccccc2Sc2ccc(Cl)cc21	none
O=C(NCc1ccco1)O[C@H]1CC[C@@]23CCCN2C(=O)CCC[C@H]3C1	none
O=C(CSc1nnc(-c2cccnc2)n1-c1ccc(Cl)cc1)Nc1cccc2ccccc12	none
CCSc1nnc(NC(=O)CSC2=NN3CCCC(=O)N=C3S2)s1	TbREL1 inh 15 | TbREL1 conf inactive
O=C(CSc1nc2ncccc2[nH]1)N1CCOCC1	none
CCCCCC[N+](C)(C)CC/C=C1/c2ccccc2Sc2ccc(Cl)cc21	TbREL1 inh 14 | TbREL1 conf 14
COC(=O)C1=C(C)N(Cc2cccc(C(F)(F)F)c2)C(=NCc2cc(OC)c(OC)c(OC)c2)NC1CCc1ccccc1 (stereo unspecified)	TbREL1 inh 12 | TbREL1 conf 20
COc1ccc(C(=O)NCCNC(=O)c2cnccn2)cc1	none
O=C(OCCOc1ccc(Br)cc1)c1cnccn1	none
CCOc1cc(NC(=O)C2CCCO2)c(OCC)cc1NC(=O)C1CC1 (stereo unspecified)	none
O=C(NCc1cc(C(F)(F)F)ccc1Cl)c1cccc2c1C(=O)c1ccc(N3CCOCC3)cc1S2(=O)=O	none
O=C(NCc1cc(C(F)(F)F)ccc1Cl)c1cccc2c1C(=O)c1ccc(N3CCCCC3)cc1S2(=O)=O	TbREL1 inh 41 | TbREL1 conf inactive
COc1ccc(CCn2c(C)nc3c(c(=O)c4ccccc4n3C)c2=O)cc1	none
CC1CCC2(CCC(=O)N2C[C@@H](O)c2ccccc2)CC1 (stereo partly specified)	none
COC(=O)[C@]12CCCCC=C1N(Cc1ccc(OC)cc1)C(=O)[C@@H]2CC(=O)NCc1cccc(C(F)(F)F)c1	none
O=C(NCc1cccs1)C1CCCN(S(=O)(=O)c2cccc3ccccc23)C1 (stereo unspecified)	none
CC(C)NCCOCCOc1ccc(Cl)cc1Br	none
C[C@@H]1CCN(C2CC2)S(=O)(=O)c2ccc(N3CCC[C@@H]3C)cc2O1	none
O=C(CN1C(=O)NC(CCc2ccccc2)C1=O)Nc1ccccc1C(F)(F)F (stereo unspecified)	none
C[C@H]1[C@@H](OC(=O)NCc2cccnc2)CC[C@@]23CCCN2C(=O)CCC[C@@H]13	none
CCC(=O)Nc1cc(C)c(NC(=O)C23CC4CC(CC(C4)C2)C3)cn1	none
CCOc1ccccc1OCC(=O)Nc1ccc(Cl)cc1Cl	none
Cc1ccc(OCc2nn3c(C4CCCCC4)nnc3s2)cc1	none
COc1ccc(C(=O)CSc2nnc(-c3cccc(Cl)c3)n2Cc2ccco2)cc1	none
C=CCNCCOCCOc1ccc(C)cc1Br	none
CCC(=O)c1ccc(OC(=O)c2cnccn2)cc1	TbREL1 inh 17 | TbREL1 conf inactive
O=C(Nc1ccncc1)C1CCCN(S(=O)(=O)c2cccc3cccnc23)C1 (stereo unspecified)	none
C[c-]1[c-](C)[c-](C)[c-](C)[c-]1C.[Fe].c1cc2nccc(N3CCCC3)[c-]2c1 (stereo unspecified)	TbREL1 inh 14 | TbREL1 conf 16!
COC(=O)[C@]12C[C@H](CC(=O)N3CCN(C(=O)c4ccco4)CC3)C(=O)N(CCc3ccc(OC)c(OC)c3)C1=C[C@H](C(C)C)O[C@@H]2C1CC1	none
Cc1nn(C)c(C)c1NC(=O)C12CC3CC(CC(C3)C1)C2	none
CC(C)c1cc(C(C)C)c(S(=O)(=O)N2CCCC(C(=O)NCc3cccs3)C2)c(C(C)C)c1 (stereo unspecified)	none
COc1ccc(-c2nn3c(COc4ccccc4)nnc3s2)cc1OC	none
O=c1cc(CN2CCCc3ccccc32)nc2sccn12	none
CC(C)(C)CC(=O)Nc1nnc(SCC(=O)NC2CCCC2)s1	none
O=C(OCc1cn(Cc2ccccc2F)nn1)N1CCOCC1	none
Cc1ccc(-n2c(COc3ccccc3)nnc2SCC(=O)Nc2ccc3c(c2)OCO3)cc1	none

Screening data (PubChem BioAssay)
